Drawing on the supplement of paper PMC10849652, this text covers log2 fold change for 38 targets.

Of roughly 7,900 targets only a part is listed; those with a hit were picked by preference. About 0.6% of all pairs of compound and target were hits.

UniProt Q16891, sequence (Q16891 whole entry, looked up): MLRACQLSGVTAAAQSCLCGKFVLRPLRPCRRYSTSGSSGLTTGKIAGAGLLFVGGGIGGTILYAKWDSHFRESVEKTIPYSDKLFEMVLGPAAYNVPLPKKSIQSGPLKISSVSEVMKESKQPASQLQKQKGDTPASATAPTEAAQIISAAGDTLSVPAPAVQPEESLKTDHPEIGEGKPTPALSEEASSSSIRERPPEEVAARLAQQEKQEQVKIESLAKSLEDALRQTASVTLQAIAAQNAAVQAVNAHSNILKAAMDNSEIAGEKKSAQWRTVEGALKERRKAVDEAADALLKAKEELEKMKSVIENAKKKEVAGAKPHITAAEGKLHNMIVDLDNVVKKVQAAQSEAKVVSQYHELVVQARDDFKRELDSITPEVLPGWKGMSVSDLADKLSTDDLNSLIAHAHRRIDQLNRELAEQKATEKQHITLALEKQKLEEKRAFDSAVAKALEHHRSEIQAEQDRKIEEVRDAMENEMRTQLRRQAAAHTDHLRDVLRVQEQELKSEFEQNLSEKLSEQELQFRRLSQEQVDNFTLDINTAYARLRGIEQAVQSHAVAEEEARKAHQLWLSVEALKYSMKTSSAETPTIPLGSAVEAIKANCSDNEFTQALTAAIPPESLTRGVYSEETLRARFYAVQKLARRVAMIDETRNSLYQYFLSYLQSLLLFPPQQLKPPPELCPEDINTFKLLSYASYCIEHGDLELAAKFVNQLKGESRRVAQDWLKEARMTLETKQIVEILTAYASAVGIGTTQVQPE
UniProt Q9NQG6, sequence (Q9NQG6 whole entry, looked up): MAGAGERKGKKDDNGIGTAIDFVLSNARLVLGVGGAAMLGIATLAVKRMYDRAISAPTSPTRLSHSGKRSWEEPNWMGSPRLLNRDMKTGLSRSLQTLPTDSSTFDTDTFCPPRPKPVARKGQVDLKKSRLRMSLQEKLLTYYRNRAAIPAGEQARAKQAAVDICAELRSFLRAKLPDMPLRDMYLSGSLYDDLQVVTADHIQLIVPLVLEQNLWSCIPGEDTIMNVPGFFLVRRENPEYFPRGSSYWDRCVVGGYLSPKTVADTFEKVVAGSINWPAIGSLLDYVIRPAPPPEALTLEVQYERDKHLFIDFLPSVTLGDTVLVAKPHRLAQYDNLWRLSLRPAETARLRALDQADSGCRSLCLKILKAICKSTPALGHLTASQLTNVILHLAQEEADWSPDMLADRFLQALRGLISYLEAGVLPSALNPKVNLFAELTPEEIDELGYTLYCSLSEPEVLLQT
UniProt P52294, sequence (P52294 whole entry, looked up): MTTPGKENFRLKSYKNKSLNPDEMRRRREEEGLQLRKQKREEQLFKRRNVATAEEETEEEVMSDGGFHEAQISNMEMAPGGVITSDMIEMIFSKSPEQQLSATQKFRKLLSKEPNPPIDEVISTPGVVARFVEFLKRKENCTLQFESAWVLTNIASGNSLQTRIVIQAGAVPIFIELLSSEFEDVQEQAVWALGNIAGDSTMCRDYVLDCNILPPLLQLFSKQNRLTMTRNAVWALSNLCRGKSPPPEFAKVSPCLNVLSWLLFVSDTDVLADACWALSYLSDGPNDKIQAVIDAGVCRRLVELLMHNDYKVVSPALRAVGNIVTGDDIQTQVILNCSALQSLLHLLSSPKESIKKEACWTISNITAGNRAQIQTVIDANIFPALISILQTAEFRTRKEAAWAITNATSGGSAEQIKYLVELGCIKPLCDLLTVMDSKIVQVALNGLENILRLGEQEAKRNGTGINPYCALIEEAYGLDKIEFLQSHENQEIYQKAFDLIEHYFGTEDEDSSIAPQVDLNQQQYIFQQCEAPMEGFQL
UniProt A8MWY0, sequence (A8MWY0 whole entry, looked up): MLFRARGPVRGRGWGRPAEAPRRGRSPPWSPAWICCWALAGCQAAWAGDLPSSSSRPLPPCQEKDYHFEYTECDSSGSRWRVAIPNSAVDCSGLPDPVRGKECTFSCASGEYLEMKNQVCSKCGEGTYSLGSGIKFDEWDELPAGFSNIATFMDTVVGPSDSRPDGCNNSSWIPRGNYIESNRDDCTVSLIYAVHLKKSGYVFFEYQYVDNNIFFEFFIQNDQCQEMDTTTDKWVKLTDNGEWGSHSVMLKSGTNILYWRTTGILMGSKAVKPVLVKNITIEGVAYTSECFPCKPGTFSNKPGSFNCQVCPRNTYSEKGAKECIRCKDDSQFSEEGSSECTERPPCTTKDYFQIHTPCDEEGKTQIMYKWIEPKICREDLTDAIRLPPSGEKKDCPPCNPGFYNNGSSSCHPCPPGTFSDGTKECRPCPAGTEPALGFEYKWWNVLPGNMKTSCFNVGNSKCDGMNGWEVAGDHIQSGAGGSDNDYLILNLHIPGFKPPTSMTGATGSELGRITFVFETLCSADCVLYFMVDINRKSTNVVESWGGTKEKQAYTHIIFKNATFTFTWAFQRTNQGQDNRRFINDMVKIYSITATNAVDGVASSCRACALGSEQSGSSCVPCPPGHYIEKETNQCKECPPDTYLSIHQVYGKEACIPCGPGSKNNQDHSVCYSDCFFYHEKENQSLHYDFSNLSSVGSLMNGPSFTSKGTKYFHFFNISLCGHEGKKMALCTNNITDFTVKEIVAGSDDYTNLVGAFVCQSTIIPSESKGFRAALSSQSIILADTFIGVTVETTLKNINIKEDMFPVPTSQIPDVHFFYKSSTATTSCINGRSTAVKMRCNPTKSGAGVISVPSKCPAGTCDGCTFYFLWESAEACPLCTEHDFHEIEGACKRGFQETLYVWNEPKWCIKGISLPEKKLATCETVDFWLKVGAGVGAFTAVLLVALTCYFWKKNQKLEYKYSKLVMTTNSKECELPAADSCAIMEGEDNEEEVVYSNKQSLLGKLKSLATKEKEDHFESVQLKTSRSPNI
UniProt Q14653, sequence (Q14653 whole entry, looked up): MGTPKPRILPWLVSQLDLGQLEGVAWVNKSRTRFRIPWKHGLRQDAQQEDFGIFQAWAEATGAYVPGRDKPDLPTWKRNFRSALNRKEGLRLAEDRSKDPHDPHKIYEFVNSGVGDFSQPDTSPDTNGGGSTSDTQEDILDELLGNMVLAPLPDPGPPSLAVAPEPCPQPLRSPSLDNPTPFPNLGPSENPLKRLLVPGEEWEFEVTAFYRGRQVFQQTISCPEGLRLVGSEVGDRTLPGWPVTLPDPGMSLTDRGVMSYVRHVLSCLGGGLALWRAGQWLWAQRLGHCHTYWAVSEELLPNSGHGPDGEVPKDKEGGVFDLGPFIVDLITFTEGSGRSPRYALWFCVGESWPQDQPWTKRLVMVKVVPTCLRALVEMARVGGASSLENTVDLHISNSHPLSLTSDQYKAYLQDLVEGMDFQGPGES
UniProt Q9UBF1, sequence (Q9UBF1 whole entry, looked up): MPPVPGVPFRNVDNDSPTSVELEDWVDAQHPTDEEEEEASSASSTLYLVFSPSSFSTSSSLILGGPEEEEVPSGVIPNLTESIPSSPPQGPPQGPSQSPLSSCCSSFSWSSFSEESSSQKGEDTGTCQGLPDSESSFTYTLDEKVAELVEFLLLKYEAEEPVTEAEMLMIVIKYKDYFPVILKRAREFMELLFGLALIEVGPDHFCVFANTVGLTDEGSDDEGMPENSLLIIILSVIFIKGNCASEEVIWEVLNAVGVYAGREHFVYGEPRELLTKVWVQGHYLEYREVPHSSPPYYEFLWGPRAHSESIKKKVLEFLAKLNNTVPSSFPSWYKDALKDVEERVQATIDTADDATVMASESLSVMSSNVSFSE
UniProt P14174, sequence (P14174 whole entry, looked up): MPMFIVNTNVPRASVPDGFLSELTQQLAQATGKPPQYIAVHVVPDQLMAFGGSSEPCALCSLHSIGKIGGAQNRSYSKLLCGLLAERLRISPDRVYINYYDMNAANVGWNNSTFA
UniProt Q13422, sequence (Q13422 whole entry, looked up): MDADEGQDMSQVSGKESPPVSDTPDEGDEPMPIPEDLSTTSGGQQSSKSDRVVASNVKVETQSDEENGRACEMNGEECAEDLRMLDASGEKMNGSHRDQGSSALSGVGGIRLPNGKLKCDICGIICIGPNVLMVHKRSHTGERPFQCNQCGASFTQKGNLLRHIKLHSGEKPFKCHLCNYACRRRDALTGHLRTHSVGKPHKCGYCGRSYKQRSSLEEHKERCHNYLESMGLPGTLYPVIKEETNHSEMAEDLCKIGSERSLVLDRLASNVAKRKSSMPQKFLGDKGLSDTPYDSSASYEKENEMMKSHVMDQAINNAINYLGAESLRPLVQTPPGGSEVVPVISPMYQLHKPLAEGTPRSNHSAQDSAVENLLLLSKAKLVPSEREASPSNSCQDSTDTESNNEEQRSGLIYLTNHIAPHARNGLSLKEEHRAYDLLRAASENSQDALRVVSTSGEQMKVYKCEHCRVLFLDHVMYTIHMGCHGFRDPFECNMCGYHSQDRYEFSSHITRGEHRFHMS
UniProt Q8N108, sequence (Q8N108 whole entry, looked up): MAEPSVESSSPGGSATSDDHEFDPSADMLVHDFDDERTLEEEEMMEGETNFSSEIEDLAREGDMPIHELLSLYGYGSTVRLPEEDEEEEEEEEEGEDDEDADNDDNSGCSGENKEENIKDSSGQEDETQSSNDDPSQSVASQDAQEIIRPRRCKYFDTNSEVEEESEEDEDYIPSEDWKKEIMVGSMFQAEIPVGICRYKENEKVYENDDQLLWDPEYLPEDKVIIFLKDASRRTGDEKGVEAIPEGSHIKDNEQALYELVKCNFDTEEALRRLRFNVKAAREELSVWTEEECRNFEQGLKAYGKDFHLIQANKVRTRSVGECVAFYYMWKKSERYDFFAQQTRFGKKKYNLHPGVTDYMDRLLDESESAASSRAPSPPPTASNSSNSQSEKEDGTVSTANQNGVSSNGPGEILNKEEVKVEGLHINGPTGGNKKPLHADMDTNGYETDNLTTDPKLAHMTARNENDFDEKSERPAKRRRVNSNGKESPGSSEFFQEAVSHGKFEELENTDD
UniProt P49006, sequence (P49006 whole entry, looked up): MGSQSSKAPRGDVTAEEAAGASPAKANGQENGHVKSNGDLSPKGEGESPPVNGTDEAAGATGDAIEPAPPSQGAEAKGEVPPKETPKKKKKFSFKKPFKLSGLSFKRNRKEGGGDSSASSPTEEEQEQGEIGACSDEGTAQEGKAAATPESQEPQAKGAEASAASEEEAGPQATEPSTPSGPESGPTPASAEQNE

Compound in the first experiment: Nc1ccccc1NC(=O)c1ccc(CNC(=O)OCc2cccnc2)cc1 [entinostat]
As to the kind of experiment: log2 fold change, soluble protein after heating vs DMSO (PISA); higher = thermal stabilisation; K562 cells, 10 uM, 30 min; active = over 0.2 and 3.5 SD of the protein, either way, in both replicates (recomputed). The method, boiled down:
(§1)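 Soluble protein was defined as the supernatant after 21,000xg for 90 min. It came from K562 cells at 2×10^6 cells/mL given 10 μM compound for 30 min, heated in aliquots for 3 min across 48°C-58°C, pooled, and extracted in PBS with 0.5% NP-40 at 4°C, and was quantified by TMTpro 16plex LC-MS/MS with equalised channel sums. Thermal stability against control samples, from duplicates, is reported as log2 fold change.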
As to IMMT isoform 2 (UniProt Q16891), the log2 fold change is 0.039 (inactive).

With KTN1 (UniProt Q86UP2), the log2 fold change was 0.05 (inactive).

Regarding MAGEC2 (UniProt Q9UBF1), the log2 fold change was -0.009 (inactive).

In the case of IKZF1 (UniProt Q13422), the log2 fold change was 0.064 (inactive).

For the target MAPKAPK5 (UniProt Q8IW41), the log2 fold change was 0.027 (inactive).

As to IWS1 (UniProt Q96ST2), the log2 fold change is 0.012 (inactive).

For the target MIER1 isoform 12 (UniProt Q8N108), the log2 fold change is 0.292 (active).

As for KIAA1324L (UniProt A8MWY0), the log2 fold change was -0.067 (inactive).

MIEF1 (UniProt Q9NQG6): the log2 fold change was 0.056 (inactive).

For the target KPNA1 (UniProt P52294), the log2 fold change was 0.099 (inactive).

As to MARCKSL1 (UniProt P49006), the log2 fold change is 0.075 (inactive).

Regarding MIF (UniProt P14174), the log2 fold change was 0.099 (inactive).

As to IRF3 (UniProt Q14653), the log2 fold change was -0.078 (inactive).

As for MAST4 (UniProt O15021), the log2 fold change is 0.085 (inactive).

As to ME2 (UniProt P23368), the log2 fold change is -0.013 (inactive).

Compound in a further experiment: O=C(CCCCCCC(=O)Nc1ccccc1)NO [vorinostat]
Described as above. The method, boiled down: as §1
As for LMNA (UniProt P02545), the log2 fold change was -0.026 (inactive).

MAP4 (UniProt E7EVA0): the log2 fold change was -0.018 (inactive).

Turning to LMBRD1 (UniProt Q9NUN5), the log2 fold change was 0.048 (inactive).

As to MFSD11 (UniProt O43934), the log2 fold change is -0.028 (inactive).

Consider KLHL18 (UniProt O94889), for which the log2 fold change is 0.137 (inactive).

As to L2HGDH (UniProt Q9H9P8), the log2 fold change is -0.014 (inactive).

As for INPP1 (UniProt P49441), the log2 fold change is -0.066 (inactive).

Turning to MAPKAPK2 (UniProt P49137), the log2 fold change was 0.04 (inactive).

For the target LRRFIP1 (UniProt Q32MZ4), the log2 fold change is -0.079 (inactive).

As for LTN1 isoform 3 (UniProt O94822), the log2 fold change was 0.148 (inactive).

MARK3 (UniProt P27448): the log2 fold change was 0.139 (inactive).

Consider MICOS13 (UniProt Q5XKP0), for which the log2 fold change was 0.018 (inactive).

As to MAP1LC3B2 (UniProt A6NCE7), the log2 fold change is -0.058 (inactive).

With MFSD1 isoform 6 (UniProt Q9H3U5), the log2 fold change was -0.053 (inactive).

In the case of KPNA6 (UniProt O60684), the log2 fold change was 0.061 (inactive).

As to LPIN1 isoform 7 (UniProt Q14693), the log2 fold change is 0.136 (inactive).

On to LAMP2 (UniProt P13473), for which the log2 fold change is 0.083 (inactive).

For MCCC2 (UniProt Q9HCC0), the log2 fold change is -0.043 (inactive).

Consider MED17 (UniProt Q9NVC6), for which the log2 fold change was 0.045 (inactive).

For the target IPO9 (UniProt Q96P70), the log2 fold change is 0.041 (inactive).

KCTD2 (UniProt Q14681): the log2 fold change was -0.543 (inactive).

MCL1 (UniProt Q07820): the log2 fold change is 0.011 (inactive).

ILK (UniProt Q13418): the log2 fold change is 0.083 (inactive).

As for IMMT isoform 2 (UniProt Q16891), the log2 fold change was 0.159 (inactive).

In the case of KTN1 (UniProt Q86UP2), the log2 fold change is 0.027 (inactive).

MAGEC2 (UniProt Q9UBF1): the log2 fold change is 0.032 (inactive).

For the target IKZF1 (UniProt Q13422), the log2 fold change is 0.003 (inactive).

Consider MAPKAPK5 (UniProt Q8IW41), for which the log2 fold change was 0.053 (inactive).

Turning to IWS1 (UniProt Q96ST2), the log2 fold change is -0.008 (inactive).

With MIER1 isoform 12 (UniProt Q8N108), the log2 fold change is 0.28 (active).

Take KIAA1324L (UniProt A8MWY0): the log2 fold change is 0.003 (inactive).

Take MIEF1 (UniProt Q9NQG6): the log2 fold change is 0.019 (inactive).

In the case of KPNA1 (UniProt P52294), the log2 fold change is 0.036 (inactive).

For MARCKSL1 (UniProt P49006), the log2 fold change was -0.062 (inactive).

In the case of MIF (UniProt P14174), the log2 fold change is -0.085 (inactive).

Consider IRF3 (UniProt Q14653), for which the log2 fold change is 0.06 (inactive).

Consider MAST4 (UniProt O15021), for which the log2 fold change is 0.045 (inactive).

As to ME2 (UniProt P23368), the log2 fold change is 0.058 (inactive).

Compound in the next experiment: O=C(CCCCCCNC(=O)c1cnc(N(c2ccccc2)c2ccccc2Cl)nc1)NO [citarinostat]
The experiment is described as above. The method, boiled down:
as §1
For LMNA (UniProt P02545), the log2 fold change is 0.039 (inactive).

As for MAP4 (UniProt E7EVA0), the log2 fold change was -0.164 (inactive).

Consider LMBRD1 (UniProt Q9NUN5), for which the log2 fold change was 0.048 (inactive).

Consider MFSD11 (UniProt O43934), for which the log2 fold change is -0.096 (inactive).

Consider KLHL18 (UniProt O94889), for which the log2 fold change is 0.123 (inactive).

Take L2HGDH (UniProt Q9H9P8): the log2 fold change is 0.029 (inactive).

On to INPP1 (UniProt P49441), for which the log2 fold change is 0.024 (inactive).

As to MAPKAPK2 (UniProt P49137), the log2 fold change was 0.058 (inactive).

On to LRRFIP1 (UniProt Q32MZ4), for which the log2 fold change was -0.007 (inactive).

Regarding LTN1 isoform 3 (UniProt O94822), the log2 fold change is 0.048 (inactive).

Take MARK3 (UniProt P27448): the log2 fold change is 0.103 (inactive).

For the target MICOS13 (UniProt Q5XKP0), the log2 fold change was 0.028 (inactive).

On to MAP1LC3B2 (UniProt A6NCE7), for which the log2 fold change was 0.046 (inactive).

Take MFSD1 isoform 6 (UniProt Q9H3U5): the log2 fold change was 0.03 (inactive).

Take KPNA6 (UniProt O60684): the log2 fold change is 0.047 (inactive).

With LPIN1 isoform 7 (UniProt Q14693), the log2 fold change is 0.001 (inactive).

Take LAMP2 (UniProt P13473): the log2 fold change is 0.158 (inactive).

As for MCCC2 (UniProt Q9HCC0), the log2 fold change is 0.083 (inactive).

As to MED17 (UniProt Q9NVC6), the log2 fold change is 0.014 (inactive).

Take IPO9 (UniProt Q96P70): the log2 fold change is 0.061 (inactive).

As for KCTD2 (UniProt Q14681), the log2 fold change is -0.274 (inactive).

For the target MCL1 (UniProt Q07820), the log2 fold change is -0.079 (inactive).

As to ILK (UniProt Q13418), the log2 fold change was -0.006 (inactive).

For IMMT isoform 2 (UniProt Q16891), the log2 fold change was 0.042 (inactive).

On to KTN1 (UniProt Q86UP2), for which the log2 fold change is 0.033 (inactive).

For the target MAGEC2 (UniProt Q9UBF1), the log2 fold change was 0.029 (inactive).

Consider IKZF1 (UniProt Q13422), for which the log2 fold change was 0.019 (inactive).

As to MAPKAPK5 (UniProt Q8IW41), the log2 fold change was -0.003 (inactive).

Regarding IWS1 (UniProt Q96ST2), the log2 fold change was -0.059 (inactive).

MIER1 isoform 12 (UniProt Q8N108): the log2 fold change was 0.273 (active).

On to KIAA1324L (UniProt A8MWY0), for which the log2 fold change was 0.004 (inactive).

Turning to MIEF1 (UniProt Q9NQG6), the log2 fold change is 0.073 (inactive).

On to KPNA1 (UniProt P52294), for which the log2 fold change was 0.166 (inactive).

Regarding MARCKSL1 (UniProt P49006), the log2 fold change was 0.162 (inactive).

On to MIF (UniProt P14174), for which the log2 fold change is -0.013 (inactive).

Turning to IRF3 (UniProt Q14653), the log2 fold change is 0.028 (inactive).

With MAST4 (UniProt O15021), the log2 fold change was 0.135 (inactive).

For the target ME2 (UniProt P23368), the log2 fold change is 0.025 (inactive).
